Results taken from paper PMC5540273 (PLoS ONE, 2017).

Experiments:
Conditions in all cases: concentration: 1 μM,replicates: in singlicate; n = 1
MTOR = tested on: MTOR
MUSK = tested on: MUSK
MYLK2 = tested on: MYLK2
MYLK4 = tested on: MYLK4
MYLK = tested on: MYLK
MYO3A = tested on: MYO3A
MYO3B = tested on: MYO3B
NDR1 = tested on: T1, NDR1
T1 construct: gene STK38

NDR2 = tested on: NDR2
NEK10 = tested on: NEK10
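Further: KINOMEscan kinase panel screen.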

Structure (SMILES) | %Inh (MTOR) [%] | %Inh (MUSK) [%] | %Inh (MYLK2) [%] | %Inh (MYLK4) [%] | %Inh (MYLK) [%] | %Inh (MYO3A) [%] | %Inh (MYO3B) [%] | %Inh (NDR1) [%] | %Inh (NDR2) [%] | %Inh (NEK10) [%]
COc1cc(Nc2nccc(N3CCC(NC(=O)c4cccc(C#N)c4)C3)n2)cc(OC)c1OC (stereo not drawn) [GSK1379751] | 0 | 0 | 0 | 4 | 0 | 46 | 0 | 0 | 0 | 6
COC(=O)c1cccc(NC(=O)NC2CCN(c3ccnc(Nc4cc(OC)c(OC)c(OC)c4)n3)C2)c1 (stereo not drawn) [GSK1379767] | 26 | 5 | 25 | 14 | 11 | 43 | 0 | 18 | 38 | 3
CN(c1ccc2c(c1)nc(NCc1ccc(F)cc1)n2C)c1ccnc(Nc2ccc(CS(C)(=O)=O)cc2)n1.Cl [GW813244] | 0 | 51 | 0 | 13 | 1 | 0 | 45 | 31 | 0 | 10
NC(=O)Nc1sc(-c2ccc(F)cc2)cc1C(N)=O [GW789449] | 23 | 0 | 11 | 97.8 | 10 | 0 | 0 | 3 | 7 | 3
CCN1CCN(CCCC(=O)Nc2n[nH]c3nc(-c4ccc(O)cc4)c(Br)cc23)CC1 [SB-731579] | 0 | 0 | 98.5 | 1 | 0 | 62 | 17 | 0 | 0 | 0
Cn1ccc2ncnc(Oc3ccc(NC(=O)Nc4cncc(C(F)(F)F)c4)c(Cl)c3)c21 | 7 | 95 | 0 | 0 | 0 | 0 | 0 | 0 | 0 | 11
Cn1cc(-c2cccc3c(N)c(C(N)=O)nnc23)cn1 | 0 | 3 | 0 | 81 | 33 | 15 | 23 | 8 | 23 | 48
COC(=O)Nc1nc2cc(Oc3ccc(NC(=O)Nc4cc(C(F)(F)F)ccc4Cl)cc3)ccc2[nH]1.Cl [GW697465] | 19 | 99.2 | 6 | 0 | 0 | 11 | 0 | 8 | 0 | 13
O=c1[nH]cc(-c2ccc(O)cc2)c2sc(-c3ccncc3)cc12 [GSK1033723] | 18 | 0 | 33 | 44 | 26 | 0 | 0 | 38 | 8 | 12
COc1cc2ncn(-c3cc(OCC4CCCCC4)c(C(N)=O)s3)c2cc1OC [GSK204559] | 7 | 4 | 9 | 85 | 20 | 0 | 0 | 11 | 0 | 4
O=C(Nc1cccc(C(F)(F)F)c1)c1cccc(Oc2ccc3nccn3n2)c1 | 0 | 12 | 0 | 0 | 6 | 0 | 0 | 80 | 0 | 0
C[C@@H](Oc1cc(-n2cnc3cc(-c4cnn(C)c4)ccc32)sc1C(N)=O)c1ccccc1Cl [GSK580432] | 14 | 64 | 65 | 22 | 17 | 17 | 0 | 15 | 0 | 30
CCn1c(-c2nonc2N)nc2cncc(Br)c21 [SB-738004] | 15 | 0 | 16 | 16 | 31 | 39 | 3 | 38 | 35 | 43
Cl.Cl.NC[C@H](CC1CCCCC1)NC(=O)c1ccc(-c2ccnc3[nH]ccc23)s1 [GSK1581428] | 14 | 61 | 62 | 99.9 | 66 | 0 | 0 | 95.8 | 79 | 17
Cn1ccc2ncnc(Oc3ccc(NC(=O)Nc4cnn(C(C)(C)C)c4)c(Cl)c3)c21 | 0 | 21 | 4 | 11 | 0 | 1 | 9 | 6 | 8 | 14
Cc1ccc(CC(=O)N2CCc3cc(-c4cn(C)c5ncnc(N)c45)ccc32)cc1 [GSK2634758] | 32 | 0 | 87 | 0 | 0 | 0 | 9 | 18 | 8 | 0
Cl.c1ccc(Oc2ccc(Nc3ccnc4cc(-c5ccc(CN6CCNCC6)o5)ccc34)cc2)nc1 [GW567142] | 0 | 0 | 0 | 8 | 1 | 7 | 0 | 10 | 4 | 3

Structure (SMILES) | %Inh (MTOR) [%] | %Inh (MUSK) [%] | %Inh (MYLK2) [%] | %Inh (MYLK4) [%] | %Inh (MYLK) [%] | %Inh (MYO3A) [%] | %Inh (MYO3B) [%] | %Inh (NDR1) [%] | %Inh (NDR2) [%] | %Inh (NEK10) [%]
Cn1ccc2ncnc(Oc3ccc(NC(=O)Nc4cccc(C(F)(F)F)c4)c(Cl)c3)c21 | 33 | 94.6 | 21 | 5 | 3 | 0 | 22 | 17 | 0 | 0
CC(=O)c1c(-c2ccncc2)[nH]c(-c2ccncc2)c1C [GW493036] | 0 | 8 | 4 | 7 | 4 | 42 | 0 | 19 | 0 | 0
CN1CCN(CCNc2nc3cc(Oc4ccc(NC(=O)Nc5cc(C(F)(F)F)ccc5F)cc4)ccc3[nH]2)CC1.Cl.Cl [GW768504] | 0 | 97.3 | 6 | 0 | 0 | 0 | 20 | 51 | 7 | 0
CSc1nccc(-c2c(-c3ccc(F)cc3)ncn2CCCN2CCOCC2)n1.Cl [SB-217146] | 35 | 0 | 0 | 0 | 5 | 21 | 8 | 42 | 26 | 14
CC(=O)Nc1nc2cnc(Nc3cc(NC(=O)c4cccc(CC(C)(C)C#N)c4)ccc3C)nc2s1 | 14 | 2 | 0 | 14 | 42 | 25 | 0 | 0 | 13 | 0
CN(c1ccccc1CNc1nc(Nc2ccc3c(c2)CC(=O)N3)ncc1C(F)(F)F)S(C)(=O)=O | 21 | 71 | 4 | 2 | 0 | 0 | 0 | 33 | 12 | 0
N#Cc1cccc(C(=O)NC2CCN(c3ccnc(Nc4ccc(F)cc4)n3)C2)c1 (stereo not drawn) [GSK1379708] | 4 | 0 | 0 | 0 | 0 | 4 | 0 | 0 | 41 | 1
FC(F)(F)c1cc(Br)cc(Nc2nccc(-c3cnn4ncccc34)n2)c1 [GW810578] | 0 | 18 | 1 | 29 | 8 | 9 | 8 | 19 | 13 | 40
Cc1n[nH]c2cc(Nc3ccnc(Nc4cccc(CN5CCOCC5)c4)n3)ccc12 [GW682569] | 14 | 15 | 9 | 17 | 21 | 22 | 0 | 25 | 14 | 9
COc1ccc(Nc2nccc(N3CCC(NC(=O)c4cccc(C#N)c4)C3)n2)cc1 (stereo not drawn) [GSK1379730] | 10 | 5 | 0 | 0 | 0 | 0 | 0 | 0 | 0 | 28
Cc1nnc(-c2ccc3occ(-c4ccc(S(C)=O)cc4)c3n2)o1 (stereo not drawn) | 0 | 0 | 6 | 0 | 0 | 0 | 0 | 0 | 0 | 0
CCCC(=O)Nc1n[nH]c2ncccc12 [SB-601436] | 0 | 0 | 0 | 0 | 2 | 0 | 12 | 9 | 0 | 0
Cc1ccc(Nc2ccnc(Nc3ccc4c(c3)CS(=O)(=O)C4)n2)cc1O.Cl [GW579362] | 30 | 53 | 32 | 87 | 27 | 15 | 0 | 28 | 0 | 16
CN(c1cccc(CNc2nc(Nc3ccc4c(c3)CC(=O)N4)ncc2C(F)(F)F)c1)S(C)(=O)=O | 24 | 58 | 74 | 24 | 0 | 0 | 1 | 49 | 0 | 0
CCNCC(Cc1ccccc1)NC(=O)c1cc(Br)c(-c2ccnc3[nH]ccc23)s1.Cl.Cl (stereo not drawn) [GSK1383280] | 8 | 2 | 22 | 86 | 73 | 15 | 0 | 99.8 | 52 | 0
COC(=O)c1cccc(NC(=O)NC2CCN(c3ccnc(NCc4ccc(F)cc4)n3)CC2)c1 [GSK1379860] | 23 | 0 | 7 | 0 | 0 | 0 | 0 | 0 | 0 | 1
